Compound activity from PubChem BioAssay.
D3 ag: D3 dopamine receptor (human) agonism. P35462. D3R DiscoveRx beta-arrestin cells, luminescence, 90 min. max activation, %. actives 0.58% (n = 410,000); in the data active = max activation above about 30%; note: 0% is about no effect
Target sequence (P35462 whole entry, looked up): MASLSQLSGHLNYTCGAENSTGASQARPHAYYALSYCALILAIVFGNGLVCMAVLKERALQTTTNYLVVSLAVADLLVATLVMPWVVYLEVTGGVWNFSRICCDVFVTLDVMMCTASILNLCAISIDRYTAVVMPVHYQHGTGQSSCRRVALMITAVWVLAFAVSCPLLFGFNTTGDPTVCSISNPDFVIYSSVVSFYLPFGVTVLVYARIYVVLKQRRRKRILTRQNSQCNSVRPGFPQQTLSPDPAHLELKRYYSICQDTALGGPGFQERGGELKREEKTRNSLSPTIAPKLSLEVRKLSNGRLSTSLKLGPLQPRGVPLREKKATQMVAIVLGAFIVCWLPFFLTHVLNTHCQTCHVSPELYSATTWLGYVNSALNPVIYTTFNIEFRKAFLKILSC
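Agonist-mode cell screen: cells plated at 1500/well and incubated overnight at 37 °C, then exposed to library compounds for 90 min at 37 °C. Detection reagent was added for 30–60 min at room temperature, and luminescence was read.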
TDP1 cell noCPT: qHTS for Inhibitors of human tyrosyl-DNA phosphodiesterase 1 (TDP1): qHTS in cells in absence of CPT; DT40 Tdp1-/- hTDP1 cells, no CPT, ATP luminescence, 48 h; Potency, µM (series often up to 46.2 µM), inactives show at the top dose activity change, negative = growth inhibition, actives largely listed as inhibitors; actives 15% (n = 420,000); AID 686978, 2013; note: potency is the fitted concentration of half-maximal effect; % is set by controls: 0 for no effect and ±100 for the full control effect; nearly all actives have a fitted effect of over 55% in size
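Stably hTDP1-transfected Tdp1-null chicken DT40 cells were treated with library compounds minus camptothecin and grown for at least 48 hr at 37 °C, after which cellular ATP was quantified by luminescence.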
D3 antag: antagonists of human D3 dopamine receptor; D3R cells, DiscoveRx beta-arrestin luminescence, antagonist mode; hits give low values; max response, negative = inhibition, %; actives 2.5% (n = 360,000); in the data active = max response below about -50%; inconclusive = no clear call, values can overlap the other calls; note: % is set by controls: 0 for no effect and ±100 for the full control effect
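Cells expressing the human receptor were seeded at 1500 cells/well, incubated overnight at 37 degrees C in 5% CO2, then exposed to library compounds with dopamine controls for 90 minutes at 37 degrees C before luminescent detection.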
TDP1 cell CPT: DT40-hTDP1 cell growth loss with CPT; AID 686979; Potency, µM (highest dose often 46.2 µM), without a hit: top-dose activity change, negative = growth inhibition, most hits filed as inhibitors; chicken DT40 Tdp1-/-;hTDP1 cells + 20 nM CPT, ATP luminescence, 48 h; actives 12% (n = 420,000); note: potency is the fitted concentration of half-maximal effect; % is set by controls: 0 for no effect and ±100 for the full control effect; nearly all actives have a fitted effect of over 55% in size
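Chicken DT40 Tdp1-/- cells stably complemented with human TDP1 were seeded at 400 cells/well in medium containing 20 nM camptothecin, exposed to pin-transferred compounds, and grown at 37 °C for at least 48 hr. Viability was read as ATP luminescence.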
IL-1B inflam inh: inflammasome signaling inhibition, IL-1 beta readout | activity change, % at 57.5 µM | AID 743279 | THP-1 LPS/ATP IL-1B secretion, AlphaLISA, 16 h; hits give low values | actives 4.7% (n = 360,000); in the data active = activity change below about -50%; inconclusive = mostly about -30% to -49%; note: % is set by controls: 0 for no effect and ±100 for the full control effect
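THP-1 cells pretreated 1 hr with compounds (up to 57.5 uM final), then stimulated with LPS (250 ng/mL final) plus ATP (1.25 mM final); secreted IL-1B measured by AlphaLISA after 16 hr, decreased signal indicating inhibition.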
ClpP mod: qHTS Assay for Activators of ClpP; actives 1.9% (n = 340,000); purified B. subtilis ClpP, FRET peptide cleavage, 20 min; Potency, µM (top dose mostly 57.5 µM), inactives show at the highest dose activity change, negative = active; ATP-dependent Clp protease proteolytic subunit (Bacillus subtilis (strain 168)), P80244; AID 651965, 2013; active = well fitted falling curve with a large enough effect; inconclusive = small, poorly fitted or top-dose-only effect; inactive = no such curve, though single readings can be large or run the other way; note: potency is the fitted concentration of half-maximal effect; the source files actives as falling curves though it sought activators and does not explain the sign; nearly all actives have a fitted effect of over 65% in size
Target sequence (P80244 whole entry, looked up): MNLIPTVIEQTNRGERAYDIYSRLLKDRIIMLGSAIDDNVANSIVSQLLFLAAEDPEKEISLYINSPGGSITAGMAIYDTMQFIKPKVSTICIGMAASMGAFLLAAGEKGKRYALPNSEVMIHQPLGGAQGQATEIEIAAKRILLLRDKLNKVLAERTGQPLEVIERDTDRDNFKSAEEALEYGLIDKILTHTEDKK
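Purified B. subtilis ClpP, 10 microg/mL final in Tris/HCl pH8 with KCl, BSA, glycerol and Tween-20, cleaved an Abz/nitrotyrosine-quenched decapeptide. Fluorescence (ex 320, em 430) was read at 0 and 20 min at room temperature. Delta was normalized to 5.8 microM ADEP and DMSO/no-enzyme controls.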
Starred values were filed as active, the others as inactive; ? = inconclusive; nt = no result shown; [ ] = dose if it differs, or a comment. This is a sample that favours compounds with a hit; in the whole collection about 21% have one here. Unless noted, calls come from the whole dose curve; as a rule, active = well fitted inhibition curve with a large enough effect; inconclusive = small, poorly fitted or top-dose-only effect; inactive = flat fitted curve, though single readings scatter.

SMILES | D3 ag | TDP1 cell noCPT | D3 antag | TDP1 cell CPT | IL-1B inflam inh | ClpP mod
O=C(Nc1cccc(Br)c1)c1ccc(Cl)c(S(=O)(=O)N2CCOCC2)c1 | 12.4 | 18.4µM* | 17.3 | 14.6µM* | -96.2* | 0.3%
CN(C(=O)COC(=O)c1ccc(=O)n(Cc2ccccc2)n1)c1ccccc1 | 1.4 | 18.4µM* | 0.5 | 14.6µM* | 12.9 | -1.0%
C=C1CCC[C@]2(C)C[C@H]3OC(=O)C(CN4CCOCC4)[C@H]3C[C@@H]12 (some centres undefined) | 1.2 | ? | -20.0 | ? | -74.3* | -1.1%
COc1ccc(/C=C/C(=O)NC(=S)N2CCN(c3ccccc3OC)CC2)cc1 | -15.9 | -28.3% | -50.3* | -15.4% | 15.0 | nt
CCc1nc(N2CCC(C)CC2)c2oc3ccccc3c2n1 | 15.0 | ? | -11.8 | ? | 13.2 | 31.6µM*
CCN1CCC(O)(/C=C/c2ccc(C(C)C)cc2)C(C(=O)/C=C/c2ccc(C(C)C)cc2)C1 (centres undefined) | -9.4 | 23.1µM* | -65.7* | 14.6µM* | -116.9* | -2.4%
COc1ccc(CCC(C)NCc2ccc(C(F)(F)F)cc2)cc1 (centres undefined) | -3.4 | ? | ? | ? | -2.5 | 0.0%
COc1cc(NC(=O)CN(C)S(=O)(=O)c2ccc(-c3ccc(=O)[nH]n3)s2)cc(OC)c1 | 3.3 | 1.4% | 12.9 | 15.1% | -11.6 | 1.8%
O=C1CN(C(=O)c2ccc3nc(Cc4cccc(Cl)c4)oc3c2)CCN1 | 2.9 | -8.0% | 10.5 | 21.2% | -7.5 | 2.3%
COc1ccccc1N1CCN(/N=C/c2cc(OC)c(O)c(OC)c2)CC1 | 3.0 | -14.4% | -6.1 | ? | 6.4 | -2.8%
CCOC(=O)c1scc(-c2ccc(C)cc2)c1S(=O)(=O)Nc1cc(Cl)ccc1OC | -15.7 | 3.26µM* | nt | 5.8µM* | nt | 0.1%
O=C(O)CNc1nc(-c2ccccc2)c2cc([N+](=O)[O-])ccc2n1 | -2.5 | ? | -12.4 | ? | 0.0 | 1.1%
CC1(C(=O)O)CCC(C(=O)Nc2ccccc2O)C1(C)C (centres undefined) | -4.9 | 4.7% | -10.0 | -17.1% | 10.2 | -1.8%
C=CCOc1ccc2nnc(C)n2n1 | -5.1 | -4.5% | -0.2 | 3.0% | ? | 3.8%
Cc1cccc(N2CCN(C(=O)NC3CCCCC3)CC2C)c1 (centres undefined) | 1.2 | -7.9% | -10.6 | -27.5% | -11.9 | 0.4%
COc1cc(/C=C/C(=O)O)cc(S(=O)(=O)N2CCc3ccccc3C2)c1OC | 4.3 | 0.0% | 7.8 | -8.1% | -7.3 | nt
CCCN(CCC)CC(O)CN(c1ccccc1)S(=O)(=O)c1ccc(C)cc1 (centres undefined) | 3.4 | ? | 4.2 | ? | -23.8 | -1.9%
CCc1ccc(N(CC(=O)N2CCCCCC2)S(C)(=O)=O)cc1 | 3.2 | -14.4% | -2.0 | 16.8% | -10.5 | nt
Cc1cc(NC(=O)CSc2nnc3ccc(-c4ccc(F)cc4)nn23)no1 | 3.1 | -15.7% | -13.7 | 22.3% | 13.0 | nt
Cc1ccc(Nc2cc(C)nn2-c2nc(C)cc(=O)[nH]2)cc1 | 0.3 | 0.562µM* | -66.8* | 0.794µM* | -110.3* | 0.2%
CCCn1c(=N)n(CCOc2ccc(OC)cc2)c2ccccc21 | 2.6 | 18.4µM* | -6.2 | 16.4µM* | -58.2* | -0.6%
O=C(C1CCC1)N1CCc2cc(S(=O)(=O)NC3CCCC3)ccc21 | 2.6 | ? | 15.4 | ? | 34.5 | -1.9%
COc1ccc(S(=O)(=O)Nc2ccc3c(c2)CC(=O)N([C@@H](C)CO)C[C@@H](C)[C@@H](CN(C)Cc2ccccc2)O3)cc1 | -34.6 | 16.4µM* | -12.6 | 18.4µM* | -15.2 | 0.8%
CNC(=O)c1c(NC(=O)C2=COCCO2)sc(C)c1C | -7.1 | -7.7% | 20.4 | 1.8% | -13.3 | -2.3%
COc1ccccc1CNC(=O)C1CC(c2cccc([N+](=O)[O-])c2)=NO1 (centres undefined) | 1.7 | 23.1µM* | 4.1 | 16.4µM* | 12.1 | -2.6%
SMILES | D3 ag | TDP1 cell noCPT | D3 antag | TDP1 cell CPT | IL-1B inflam inh | ClpP mod
COc1ccc(-n2nc(C(=O)O)c3ccccc3c2=O)cc1 | 12.8 | -27.8% | 18.9 | -20.7% | 5.2 | -3.5%
CC(C)C(c1nnnn1C(C)(C)C)N1CCOCC1 (centres undefined) | -4.0 | -19.0% | -61.0* | -8.7% | 5.2 | 4.9%
O=C(c1cc(COc2ccc(F)cc2Cl)on1)N1CCC(c2ccncc2)CC1 | 6.8 | 6.51µM* | 16.4 | 6.51µM* | ? | 1.0%
Cc1cc(C)cc(NC(=O)C(OC(=O)c2ccc(NC(=O)CC#N)cc2)c2ccccc2)c1 (centres undefined) | -8.1 | ? | 7.4 | ? | ? | nt
Cc1cc(Br)cn2c(Cc3ccccc3)c(C3CCCCC3)nc12 | -13.6 | 16.4µM* | -26.4 | 18.4µM* | 86.6 | -0.4%
CCOc1ccc2[nH]c(=O)c(CN(CCOC)C(=O)N3CCOCC3)cc2c1 | 1.6 | -8.1% | 5.9 | 2.7% | 0.5 | 28.2µM*
CC1=CC(C)(C)NC(=S)N1c1ccc([N+](=O)[O-])cc1 | 0.6 | 20.6µM* | -13.7 | 29.1µM* | -2.1 | nt
O/N=C/c1cn(-c2ccccc2)nc1-c1ccc2c(c1)OCCO2 | 4.4 | -10.3% | 28.0 | -10.8% | -88.4* | -4.0%
CCOC(=O)Cn1c2c(c(=N)c3c1CCC3)CCC2 | 0.8 | -7.4% | 11.8 | -7.7% | 14.4 | 2.7%
Cc1ccc2cc(C)c(SCC(=O)NCc3ccco3)nc2c1 | 1.1 | ? | -10.3 | -23.7% | 3.9 | nt
COCCn1c(=O)[nH]c2cc(C(=O)N3CCN(c4cccc(C(F)(F)F)c4)CC3)ccc2c1=O | 6.3 | 13µM* | 30.4 | 20.6µM* | -6.7 | nt
